# What was measured:
# Test in all cases: DAPPL (digital affinity profiling via proximity ligation, sequencing); 10 mM Tris-HCl pH 7.5, 50 mM NaCl, 1 mM DTT, 4% glycerol, room temperature, 30 min; GST-TFs on glutathione beads, 16-mer random dsDNA library, 0.1% formaldehyde crosslink after washing; high values mean tight binding
# FEV = target: T1, FEV (Homo sapiens, UniProt Q99581 1-238); settings: protein: recombinant; tags: N-terminal GST; dsDNA, one strand shown
# T1 sequence: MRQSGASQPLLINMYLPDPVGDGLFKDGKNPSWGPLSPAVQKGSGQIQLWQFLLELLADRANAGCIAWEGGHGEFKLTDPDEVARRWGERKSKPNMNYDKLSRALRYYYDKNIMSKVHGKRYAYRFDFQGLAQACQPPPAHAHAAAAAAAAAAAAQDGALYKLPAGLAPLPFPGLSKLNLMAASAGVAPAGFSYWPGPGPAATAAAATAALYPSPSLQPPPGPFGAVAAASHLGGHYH
# Method in brief: (§1)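 After expression in yeast as GST fusions, human transcription factors were bound to glutathione beads, DNA-barcoded and mixed with a tag-only sample. The pools were incubated with 200 nmole of a 16-mer random double-stranded DNA library in Tris/NaCl/DTT/glycerol buffer (30 min, room temperature), washed and crosslinked with 0.1% formaldehyde. Proximity ligation with BsaI/T4 ligase ran for 1 h at 37 °C, before PCR amplification and sequencing on an Illumina NextSeq500. Binding signal is a hexamer's read frequency for a factor divided by its frequency for the tag-only sample.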
# ETV5 = ETV5 (Homo sapiens, UniProt P41161 1-510); settings: protein: recombinant; tags: N-terminal GST; dsDNA, one strand shown
# Method in brief: as §1
# HSF1 = HSF1 (Homo sapiens, UniProt Q00613 1-529); settings: protein: recombinant; tags: N-terminal GST; chain copies: 3; dsDNA, one strand shown
# Method in brief: as §1
# SPIC = target: T2, SPIC (Homo sapiens, UniProt Q8N5J4 1-248); settings: protein: recombinant; tags: N-terminal GST; dsDNA, one strand shown
# T2 sequence: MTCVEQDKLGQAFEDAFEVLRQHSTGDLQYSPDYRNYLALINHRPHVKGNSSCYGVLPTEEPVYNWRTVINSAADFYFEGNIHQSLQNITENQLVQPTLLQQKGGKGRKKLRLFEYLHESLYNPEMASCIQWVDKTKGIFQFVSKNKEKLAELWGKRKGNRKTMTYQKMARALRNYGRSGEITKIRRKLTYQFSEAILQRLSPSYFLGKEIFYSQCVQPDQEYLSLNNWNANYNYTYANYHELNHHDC
# Method in brief: as §1
# ELF4 = ELF4 (Homo sapiens, UniProt Q99607 1-663); settings: protein: recombinant; tags: N-terminal GST; dsDNA, one strand shown
# Method in brief: as §1
# ELK4 = target: T3, ELK4 (Homo sapiens, UniProt P28324-2 1-405); settings: protein: recombinant; tags: N-terminal GST; dsDNA, one strand shown
# T3 sequence: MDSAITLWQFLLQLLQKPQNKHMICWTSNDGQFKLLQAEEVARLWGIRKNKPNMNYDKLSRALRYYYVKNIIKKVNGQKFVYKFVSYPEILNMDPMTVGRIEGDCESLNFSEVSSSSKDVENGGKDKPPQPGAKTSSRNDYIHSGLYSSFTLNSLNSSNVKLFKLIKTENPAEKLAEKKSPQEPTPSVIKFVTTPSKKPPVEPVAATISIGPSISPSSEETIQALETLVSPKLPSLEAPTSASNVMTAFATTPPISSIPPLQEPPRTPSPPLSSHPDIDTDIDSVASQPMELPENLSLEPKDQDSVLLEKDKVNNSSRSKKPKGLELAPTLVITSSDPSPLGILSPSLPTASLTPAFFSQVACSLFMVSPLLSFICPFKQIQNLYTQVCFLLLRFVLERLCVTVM
# Method in brief: as §1
# ETV2 = target: T4, ETV2 (Homo sapiens, UniProt O00321 1-342); settings: protein: recombinant; tags: N-terminal GST; dsDNA, one strand shown
# T4 sequence: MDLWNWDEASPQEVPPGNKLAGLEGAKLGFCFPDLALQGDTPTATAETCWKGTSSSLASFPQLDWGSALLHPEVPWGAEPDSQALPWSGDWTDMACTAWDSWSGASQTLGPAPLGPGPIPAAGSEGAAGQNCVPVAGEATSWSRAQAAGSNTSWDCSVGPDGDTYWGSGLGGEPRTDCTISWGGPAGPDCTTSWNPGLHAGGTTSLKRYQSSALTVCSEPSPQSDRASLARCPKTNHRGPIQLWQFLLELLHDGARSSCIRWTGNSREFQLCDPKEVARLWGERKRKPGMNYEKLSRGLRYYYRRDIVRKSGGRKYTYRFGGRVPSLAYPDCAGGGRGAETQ
# Method in brief: as §1
# ELF3 = target: T5, ELF3 (Homo sapiens, UniProt P78545 1-371); settings: protein: recombinant; tags: N-terminal GST; dsDNA, one strand shown
# T5 sequence: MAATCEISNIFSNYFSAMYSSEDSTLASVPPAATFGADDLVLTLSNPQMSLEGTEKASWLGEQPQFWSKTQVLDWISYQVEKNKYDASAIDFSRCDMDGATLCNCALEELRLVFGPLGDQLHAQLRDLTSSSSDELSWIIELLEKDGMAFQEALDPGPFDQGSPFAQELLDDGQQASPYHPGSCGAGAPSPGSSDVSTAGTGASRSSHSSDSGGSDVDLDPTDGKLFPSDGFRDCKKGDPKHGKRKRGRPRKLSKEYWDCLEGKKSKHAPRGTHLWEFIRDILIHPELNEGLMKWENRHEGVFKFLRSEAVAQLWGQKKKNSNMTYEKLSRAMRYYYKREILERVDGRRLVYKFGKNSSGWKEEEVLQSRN
# Method in brief: as §1
# CRX = CRX (Homo sapiens, UniProt O43186 1-299); settings: protein: recombinant; tags: N-terminal GST; dsDNA, one strand shown
# Method in brief: as §1
# ETV1 = ETV1 (Homo sapiens, UniProt P50549 1-477); settings: protein: recombinant; tags: N-terminal GST; dsDNA, one strand shown
# Method in brief: as §1
# Chain of ETV5 (P41161 whole entry): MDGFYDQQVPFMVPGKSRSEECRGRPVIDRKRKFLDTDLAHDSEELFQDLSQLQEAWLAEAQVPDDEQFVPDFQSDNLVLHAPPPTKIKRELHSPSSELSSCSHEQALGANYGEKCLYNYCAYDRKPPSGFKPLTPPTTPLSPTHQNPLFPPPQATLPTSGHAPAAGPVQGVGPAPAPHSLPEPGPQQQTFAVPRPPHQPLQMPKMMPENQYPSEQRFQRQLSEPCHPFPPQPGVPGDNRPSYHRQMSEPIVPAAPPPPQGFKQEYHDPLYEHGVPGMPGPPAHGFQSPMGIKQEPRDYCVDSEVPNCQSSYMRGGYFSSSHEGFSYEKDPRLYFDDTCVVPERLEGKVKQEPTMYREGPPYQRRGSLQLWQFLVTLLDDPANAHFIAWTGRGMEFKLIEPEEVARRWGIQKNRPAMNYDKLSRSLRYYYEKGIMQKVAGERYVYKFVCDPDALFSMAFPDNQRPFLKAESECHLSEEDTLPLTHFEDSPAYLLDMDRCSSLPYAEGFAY
# Chain of HSF1 (Q00613 whole entry): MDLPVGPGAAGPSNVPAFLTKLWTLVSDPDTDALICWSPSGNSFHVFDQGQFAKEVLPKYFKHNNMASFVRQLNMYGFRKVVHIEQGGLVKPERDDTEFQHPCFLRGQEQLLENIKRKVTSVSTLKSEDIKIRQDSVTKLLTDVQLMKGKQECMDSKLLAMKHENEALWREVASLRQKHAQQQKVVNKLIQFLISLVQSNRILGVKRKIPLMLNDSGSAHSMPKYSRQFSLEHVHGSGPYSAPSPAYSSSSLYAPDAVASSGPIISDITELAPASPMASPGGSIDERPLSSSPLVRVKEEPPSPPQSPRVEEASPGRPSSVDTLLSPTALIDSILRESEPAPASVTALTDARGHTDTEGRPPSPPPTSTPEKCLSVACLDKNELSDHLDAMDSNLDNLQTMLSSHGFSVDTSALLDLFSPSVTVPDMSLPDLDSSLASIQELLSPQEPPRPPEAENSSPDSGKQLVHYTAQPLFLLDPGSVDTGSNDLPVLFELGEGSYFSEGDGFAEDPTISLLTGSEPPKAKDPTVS
# Chain of ETV1 (P50549 whole entry): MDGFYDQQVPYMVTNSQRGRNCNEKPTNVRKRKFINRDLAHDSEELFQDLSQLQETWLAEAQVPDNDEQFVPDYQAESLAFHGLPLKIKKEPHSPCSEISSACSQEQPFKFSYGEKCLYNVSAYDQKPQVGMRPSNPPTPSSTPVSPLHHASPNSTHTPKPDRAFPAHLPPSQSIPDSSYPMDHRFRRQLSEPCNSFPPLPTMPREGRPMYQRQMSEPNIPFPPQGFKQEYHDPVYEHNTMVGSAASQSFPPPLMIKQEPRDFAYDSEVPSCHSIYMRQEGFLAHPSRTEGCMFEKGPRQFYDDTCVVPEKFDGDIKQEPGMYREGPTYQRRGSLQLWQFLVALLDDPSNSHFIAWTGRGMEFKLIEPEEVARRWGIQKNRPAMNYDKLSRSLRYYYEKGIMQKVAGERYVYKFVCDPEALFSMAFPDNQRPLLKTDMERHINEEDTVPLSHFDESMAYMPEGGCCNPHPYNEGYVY
# Chain of ELF4 (Q99607 whole entry): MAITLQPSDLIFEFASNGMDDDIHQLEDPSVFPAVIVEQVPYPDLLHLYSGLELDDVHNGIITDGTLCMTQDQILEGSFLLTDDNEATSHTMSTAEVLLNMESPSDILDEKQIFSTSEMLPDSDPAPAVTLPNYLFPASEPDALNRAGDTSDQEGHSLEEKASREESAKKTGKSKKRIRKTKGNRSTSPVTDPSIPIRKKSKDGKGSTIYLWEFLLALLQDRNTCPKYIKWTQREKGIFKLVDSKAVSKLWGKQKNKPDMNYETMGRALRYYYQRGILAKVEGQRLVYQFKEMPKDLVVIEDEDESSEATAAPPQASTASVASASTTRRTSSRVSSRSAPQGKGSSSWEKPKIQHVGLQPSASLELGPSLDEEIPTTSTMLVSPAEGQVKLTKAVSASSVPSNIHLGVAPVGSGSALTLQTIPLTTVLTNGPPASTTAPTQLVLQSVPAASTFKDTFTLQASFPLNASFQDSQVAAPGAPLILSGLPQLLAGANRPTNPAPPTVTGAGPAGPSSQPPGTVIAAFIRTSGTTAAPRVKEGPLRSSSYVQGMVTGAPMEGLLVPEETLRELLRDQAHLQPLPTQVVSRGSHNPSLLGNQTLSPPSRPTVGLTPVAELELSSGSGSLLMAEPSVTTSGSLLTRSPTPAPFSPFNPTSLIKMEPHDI
# Chain of CRX (O43186 whole entry): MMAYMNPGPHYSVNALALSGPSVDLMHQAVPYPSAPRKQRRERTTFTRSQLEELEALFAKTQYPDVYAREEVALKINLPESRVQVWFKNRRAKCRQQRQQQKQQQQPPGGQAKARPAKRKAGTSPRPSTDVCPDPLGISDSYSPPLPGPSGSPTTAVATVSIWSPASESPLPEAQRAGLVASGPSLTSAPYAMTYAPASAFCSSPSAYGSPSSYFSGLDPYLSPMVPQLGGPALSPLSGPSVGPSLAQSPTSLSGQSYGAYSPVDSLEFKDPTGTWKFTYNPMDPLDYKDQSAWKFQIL
sequence,measurement,setting,value
TTTCCT,binding signal,FEV,"2.34 fold enrichment (6-mer frequency, TF over GST control)"
same,binding signal,ETV5,"2.73 fold enrichment (6-mer frequency, TF over GST control)"
same,binding signal,HSF1,"1.73 fold enrichment (6-mer frequency, TF over GST control)"
same,binding signal,SPIC,"2.42 fold enrichment (6-mer frequency, TF over GST control)"
same,binding signal,ELF4,"2.19 fold enrichment (6-mer frequency, TF over GST control)"
same,binding signal,ELK4,"2.04 fold enrichment (6-mer frequency, TF over GST control)"
same,binding signal,ETV2,"2.49 fold enrichment (6-mer frequency, TF over GST control)"
same,binding signal,ELF3,"2.44 fold enrichment (6-mer frequency, TF over GST control)"
same,binding signal,CRX,"1.56 fold enrichment (6-mer frequency, TF over GST control)"
same,binding signal,ETV1,"2.43 fold enrichment (6-mer frequency, TF over GST control)"
